Measurements published in PubChem BioAssay.
Active and inactive are the calls of the source. Unless noted, no rule for the calls is given here.

Columns and labels:
[1] = inhibition of Brca1/Bard1 split-luciferase complementation, confirmation, counter-screen for Mdm2/MdmX interaction inhibitor project, luminescence, single concentration (AID 504668); details: Brca1/Bard1 bimolecular luciferase complementation counterscreen, at 8 µM, stronger effect = higher value
[2] = target: Tumor necrosis factor receptor superfamily member 10B (Homo sapiens) (UniProt O14763); assay: caspase-8 TRAIL sensitization, hit retest, confirmation, cell-based, NB7+caspase-8, with/without TRAIL, luminescence panel (AID 651596; in the data active = activity above about 50%); details: NB7 neuroblastoma + caspase-8, TRAIL sensitization, luminescence viability, with TRAIL, mean of runs, at 10 µM, stronger effect = higher value
[3] = as above; details: NB7 neuroblastoma + caspase-8, without TRAIL, luminescence viability, without TRAIL, mean of runs, at 10 µM

Chain of Tumor necrosis factor receptor superfamily member 10B (Homo sapiens) (O14763 whole entry, looked up): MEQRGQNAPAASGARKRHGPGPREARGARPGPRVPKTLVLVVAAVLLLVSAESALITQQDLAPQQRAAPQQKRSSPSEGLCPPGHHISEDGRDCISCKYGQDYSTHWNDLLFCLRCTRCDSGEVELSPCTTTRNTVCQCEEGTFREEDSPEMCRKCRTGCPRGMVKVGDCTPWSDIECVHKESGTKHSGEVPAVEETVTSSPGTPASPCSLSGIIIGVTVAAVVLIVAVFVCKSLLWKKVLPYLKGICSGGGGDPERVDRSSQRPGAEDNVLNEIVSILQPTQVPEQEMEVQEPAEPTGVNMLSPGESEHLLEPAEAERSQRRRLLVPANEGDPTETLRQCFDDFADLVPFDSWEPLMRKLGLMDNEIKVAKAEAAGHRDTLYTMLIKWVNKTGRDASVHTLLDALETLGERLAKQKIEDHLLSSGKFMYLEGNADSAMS

With CC(NC(=O)Nc1nnc(C(F)(F)F)s1)(C(F)(F)F)C(F)(F)F the inhibition [1] was 32.9% (active), the activity [2] was 43.9% and the activity [3] was 43.1%.
With CCCCCc1ccc(OCCCC[n+]2ccccc2)c(CCCCC)c1 the inhibition [1] was 24.6% (active), the activity [2] was 24.6% and the activity [3] was 56.7%.
For COC(=O)c1sc(NC(=O)c2cc(-c3ccccc3)nc3ccccc23)c(C#N)c1C, the inhibition [1] was 35.4% (active), the activity [2] was 52.7% and the activity [3] was 39.1%.
For CC(C)(C)c1ccc(C2CC2C(=O)N/N=C\c2ccc[nH]2)cc1 (centres undefined), the inhibition [1] was 30.5% (active), the activity [2] was 79.5% and the activity [3] was 96.8%.
For CN(C)c1ccnc2c[cH-]cc12.[Fe].c1ccc(-[c-]2[c-](-c3ccccc3)[c-](-c3ccccc3)[c-](-c3ccccc3)[c-]2-c2ccccc2)cc1 (centres undefined), the inhibition [1] was 32% (active), the activity [2] was 6.08% and the activity [3] was -38.5%.
For N#Cc1nc(NCC(F)F)nc(Nc2cc(F)cc(F)c2)n1, the inhibition [1] was 28% (active), the activity [2] was 63.2% and the activity [3] was 71.3%.
With CCCCC(O)(CCCC)C(=O)NN(C(=O)CCl)c1ccccc1 the inhibition [1] was 34% (active), the activity [2] was 92.2% and the activity [3] was 95.7%.
In the case of Cn1ncc2c(O/N=C(\N)c3ccc(C(F)(F)F)cc3)ncnc21, the inhibition [1] is reported as 24.2% (active), the activity [2] is reported as 98.8% and the activity [3] is reported as 98.8%.
For Cc1ccc2nc(/C(C#N)=C\c3ccc([N+](=O)[O-])o3)[nH]c2c1, the inhibition [1] was 29.9% (active), the activity [2] was 95.6% and the activity [3] was 99%.
For O=C(CCl)N(C/C=C/c1ccccc1)c1ccc2c(c1)OCCO2, the inhibition [1] was 26.4% (active), the activity [2] was 97.8% and the activity [3] was 94%.
With O=C(Nc1ccc(OCC(F)(F)C(F)F)c(C(F)(F)F)c1)c1ccccc1O the inhibition [1] was 28.2% (active), the activity [2] was 67.8% and the activity [3] was 68%.
In the case of Cn1c(=NC(=O)CCl)sc2ccccc21, the inhibition [1] is reported as 28.7% (active), the activity [2] is reported as 99.5% and the activity [3] is reported as 98.7%.
In the case of O=C(/C=C/c1ccccc1)NC(NC(=S)Nc1ccc(Cl)cc1)C(Cl)(Cl)Cl (centres undefined), the inhibition [1] is reported as 23.7% (active), the activity [2] is reported as 37.1% and the activity [3] is reported as 30.2%.
For CCN(CC)CCCNc1ccc(-c2nnc(-c3ccc(OCC(C)C)cc3)o2)cn1, the inhibition [1] was 23.9% (active), the activity [2] was 82.5% and the activity [3] was 97.9%.
For CCCCn1c(CCl)nc2cc(S(=O)(=O)N3CCOCC3)ccc21, the inhibition [1] was 30.4% (active), the activity [2] was 92.6% and the activity [3] was 76.2%.
In the case of C(=N\Nc1nncc2ccccc12)/c1ccccn1, the inhibition [1] is reported as 29.9% (active), the activity [2] is reported as 78.7% and the activity [3] is reported as 80.2%.
With O=C(CSc1ccccn1)Nc1nonc1[N+](=O)[O-] the inhibition [1] was 29.3% (active), the activity [2] was 30.1% and the activity [3] was 58.2%.
In the case of COc1cccc(N2CCN(c3ncnc4c3cnn4-c3ccc(C)cc3C)CC2)c1, the inhibition [1] is reported as 28% (active), the activity [2] is reported as 97.8% and the activity [3] is reported as 96%.
In the case of Cc1ccc(C)c(C(=O)Cn2ncc(Cl)c(Cl)c2=O)c1, the inhibition [1] is reported as 31.7% (active), the activity [2] is reported as 99.7% and the activity [3] is reported as 99.3%.
In the case of O=C(Nc1ccc(OCC(F)(F)C(F)F)c(C(F)(F)F)c1)c1ccc(Cl)cc1, the inhibition [1] is reported as 34% (active), the activity [2] is reported as 87.3% and the activity [3] is reported as 65.7%.
With COc1ccccc1C(=O)Nc1nc(-c2ccc(S(=O)(=O)N3CCOCC3)cc2)cs1 the inhibition [1] was 29.5% (active), the activity [2] was 89.5% and the activity [3] was 80.6%.
In the case of COC(=O)Cc1ccc(NC(=O)c2ccc(C(C)(C)C)cc2)cc1, the inhibition [1] is reported as 28.9% (active), the activity [2] is reported as 76.2% and the activity [3] is reported as 77.3%.
With CC(=O)Nc1ccc(NC2=Nc3ccccc3N3C2=Nc2c(c(C)nn2-c2ccccc2)C3c2ccccc2)cc1 (centres undefined) the inhibition [1] was 32.1% (active), the activity [2] was 89.4% and the activity [3] was 73.6%.
